The record followed here is the supplement of paper PMC9023506.

Counter-ions that a name gives are not always drawn.

One experiment concerns Danio rerio larvae (5 dpf). In words: optomotor response to green moving lines, difference vs DMSO (percentage points (treated minus DMSO)); higher = more of the behaviour than the DMSO vehicle control. The following applies: 10 µM; exposure time: 3 h pre-incubation + 3 h imaging. The gist of the method: (§1)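 Five-days-post-fertilisation wild-type zebrafish larvae were held in 96-well ProxiPlates and exposed to each library drug at a final 10 µM, diluted 1000× from DMSO stocks into egg water, with 48 larvae per drug. Exposure lasted 3 h before and 3 h during imaging at 28.5 °C, with images taken every 6 s across a 3-h program of rest, moving coloured lines and acoustic pulses. An ImageJ macro scored movement and upper-half location, and each behaviour score is the treated-group mean minus the vehicle-group mean, expressed in percentage points.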
For the compound `CC[C@H](C)C(=O)O[C@H]1C[C@@H](C)C=C2C=C[C@H](C)[C@H](CC[C@@H]3C[C@@H](O)CC(=O)O3)[C@H]21` [Lovastatin], the “optomotor response to green moving lines” value was -3.13. On the same count and under the same terms, the same measure for `O=C1CCc2cc(OCCCCc3nnnn3C3CCCCC3)ccc2N1` [Cilostazol]: 3.44; for `O=C(O[C@@H]1C[C@@H]2C[C@H]3C[C@H](C1)N2CC3=O)c1c[nH]c2ccccc12` [Dolasetron mesylate]: -11.6. As to `Cc1c(-c2ccc(O)cc2)n(Cc2ccc(OCCN3CCCCCC3)cc2)c2ccc(O)cc12` [Bazedoxifene acetate], the “optomotor response to green moving lines” value is -2.2. With `CCOC(=O)C1=C(COCCN)NC(C)=C(C(=O)OC)C1c1ccccc1Cl` (stereo not given) [Amlodipine besylate], the “optomotor response to green moving lines” value is -4.86.

Regarding `O=C1CCc2ccc(OCCCCN3CCN(c4cccc(Cl)c4Cl)CC3)cc2N1` [Aripiprazole], the “optomotor response to green moving lines” value was -2.87. Take `C[C@H]1O[C@H](O[C@H]2[C@H](O)[C@@H](O)[C@@H](O[C@H]3[C@H](O)[C@@H](O)C(O)O[C@@H]3CO)O[C@@H]2CO)[C@H](O)[C@@H](O)[C@@H]1N[C@H]1C=C(CO)[C@@H](O)[C@H](O)[C@H]1O` (stereo not given in full) [Acarbose]: the “optomotor response to green moving lines” value worked out at 6.59. For `CCc1nc(N)nc(N)c1-c1ccc(Cl)cc1` [Pyrimethamine], the “optomotor response to green moving lines” value was 6.72. Take `Cc1cc(C2CCCCC2)n(O)c(=O)c1` [Ciclopirox]: the “optomotor response to green moving lines” value was -5.97. Regarding `CC(C)COCC(CN(Cc1ccccc1)c1ccccc1)N1CCCC1` (stereo not given) [Bepridil hydrochloride], the “optomotor response to green moving lines” value is -2.16. With `CNS(=O)(=O)Cc1ccc2[nH]cc(CCN(C)C)c2c1` [Sumatriptan succinate], the “optomotor response to green moving lines” value was 3.74. On to `CC(C)(C(=O)c1cccnc1)c1cccnc1` [Metyrapone], for which the “optomotor response to green moving lines” value was -5.18. On the same count and under the same terms, then `N#C[C@@H]1C[C@@H]2C[C@@H]2N1C(=O)[C@@H](N)C12CC3CC(CC(O)(C3)C1)C2` [Saxagliptin hydrochloride], with -3.2; and `N[C@@H]1[C@H]2CN(c3nc4c(cc3F)c(=O)c(C(=O)O)cn4-c3ccc(F)cc3F)C[C@@H]12` [Trovafloxacin mesylate], with -4.23.

For another experiment, the system named is Danio rerio larvae (5 dpf). In words: startle response to 20-s acoustic pulses, difference vs DMSO (percentage points (treated minus DMSO)); higher = more of the behaviour than the DMSO vehicle control. The following applies: 10 µM; exposure time: 3 h pre-incubation + 3 h imaging. In a few lines:
as §1
As for `CC(C)n1c(/C=C/C(O)CC(O)CC(=O)O)c(-c2ccc(F)cc2)c2ccccc21` (stereo not given) [Fluvastatin sodium], the “startle response to 20-s acoustic pulses” value stood at 1.71. The same measure, in the same setting: the same measure for `CCOC(=O)[C@H](CCc1ccccc1)N[C@@H](C)C(=O)N1[C@H](C(=O)O)C[C@@H]2CCC[C@@H]21` [Ramipril]: -1.54. On to `CN[C@H]1CC[C@@H](c2ccc(Cl)c(Cl)c2)c2ccccc21` [Sertraline hydrochloride], for which the “startle response to 20-s acoustic pulses” value is 1.74. Same read-out and setting: the same measure for `CCOC(=O)N1CCC(=C2c3ccc(Cl)cc3CCc3cccnc32)CC1` [Loratidine]: 14.8; for `O=C(O[C@@H]1C[C@@H]2C[C@H]3C[C@H](C1)N2CC3=O)c1c[nH]c2ccccc12` [Dolasetron mesylate]: 2.42; for `CC(c1cc2ccccc2s1)N(O)C(N)=O` (stereo not given) [Zileuton]: -2.9.

With `COCCc1ccc(OCC(O)CNC(C)C)cc1` (stereo not given) [Metoprolol tartrate], the “startle response to 20-s acoustic pulses” value stood at 6.66. With `Nc1cccc2c1CN(C1CCC(=O)NC1=O)C2=O` (stereo not given) [Lenalidomide], the “startle response to 20-s acoustic pulses” value is -5.01. As to `CCc1nc(N)nc(N)c1-c1ccc(Cl)cc1` [Pyrimethamine], the “startle response to 20-s acoustic pulses” value was 1.7. As for `CCCCCCCN(CC)CCCC(O)c1ccc(NS(C)(=O)=O)cc1` (stereo not given) [Ibutilide hemifumarate], the “startle response to 20-s acoustic pulses” value was -3.17. Still for that read-out and setting: then `C[C@H]1C[C@@H]2[C@H]([C@@H](O)C[C@@]3(C)[C@H]2CC[C@]3(O)C(=O)CO)[C@@]2(C)C=CC(=O)C=C12` [Methylprednisolone], with -0.0848; and `N[C@@H]1[C@H]2CN(c3nc4c(cc3F)c(=O)c(C(=O)O)cn4-c3ccc(F)cc3F)C[C@@H]12` [Trovafloxacin mesylate], with -7.29.

For the next experiment, the system named is Danio rerio larvae (5 dpf). Briefly: optomotor response to fast red moving lines, difference vs DMSO (percentage points (treated minus DMSO)); higher = more of the behaviour than the DMSO vehicle control. The following applies: 10 µM; exposure time: 3 h pre-incubation + 3 h imaging. In a few lines:
as §1
As for `CC(C)n1c(/C=C/C(O)CC(O)CC(=O)O)c(-c2ccc(F)cc2)c2ccccc21` (stereo not given) [Fluvastatin sodium], the optomotor response is -5.56.

Take `O=C1CCc2cc(OCCCCc3nnnn3C3CCCCC3)ccc2N1` [Cilostazol]: the optomotor response is -1.51. On to `CN[C@H]1CC[C@@H](c2ccc(Cl)c(Cl)c2)c2ccccc21` [Sertraline hydrochloride], for which the optomotor response was -8.12. As for `CCOC(=O)N1CCC(=C2c3ccc(Cl)cc3CCc3cccnc32)CC1` [Loratidine], the optomotor response is -26.1. Turning to `CC(c1cc2ccccc2s1)N(O)C(N)=O` (stereo not given) [Zileuton], the optomotor response was -16.8. `COCCc1ccc(OCC(O)CNC(C)C)cc1` (stereo not given) [Metoprolol tartrate]: the optomotor response is -7.77. As for `CCc1nc(N)nc(N)c1-c1ccc(Cl)cc1` [Pyrimethamine], the optomotor response came out at 9.74.

As for `Cc1cc(C2CCCCC2)n(O)c(=O)c1` [Ciclopirox], the optomotor response was 3.21. For `CN(C)C(=N)NC(=N)N` [Metformin hydrochloride], the optomotor response came out at 10.2.

Turning to `CNS(=O)(=O)Cc1ccc2[nH]cc(CCN(C)C)c2c1` [Sumatriptan succinate], the optomotor response is -17.2. For the compound `Cc1ccsc1C(=CCCN1CCC[C@@H](C(=O)O)C1)c1sccc1C` [Tiagabine hydrochloride], the optomotor response was 21.7.

For the compound `CC(C)(C(=O)c1cccnc1)c1cccnc1` [Metyrapone], the optomotor response is -11.5. On to `N#C[C@@H]1C[C@@H]2C[C@@H]2N1C(=O)[C@@H](N)C12CC3CC(CC(O)(C3)C1)C2` [Saxagliptin hydrochloride], for which the optomotor response is -7.58. Regarding `C[C@H]1C[C@@H]2[C@H]([C@@H](O)C[C@@]3(C)[C@H]2CC[C@]3(O)C(=O)CO)[C@@]2(C)C=CC(=O)C=C12` [Methylprednisolone], the optomotor response is -4.16.
